One sequence from patent US20230313203, “FLUOROARABINO NUCLEIC ACID (FANA) […] THAT BIND SARS-2 RECEPTOR BINDING DOMAIN AND BLOCK BINDING TO THE ACE2 […] RECEPTOR” (University of Maryland, College Park, published 2023) can be followed below.

The assay concerns the target SARS-CoV-2 spike receptor binding domain (Wuhan) (SARS-CoV-2, UniProt P0DTC2 P0DTC2:319-541). Kind of assay: inhibition. The conditions noted are these: XNA; first 20 nt DNA, rest FANA (SEQ ID NO 3).

Measured potencies and affinities stand elsewhere.

As for “AAAAGGTAGTGCTGAATTCGUCGAACUAAUCCGAAUUGAUGGCAUAAAAAGCAUGUUUAGUUCGCUAUCCAGUUGGCCU”, the binding signal is ~3 fold weaker.
